Laboratory results as given in PubChem BioAssay.

Assay: DUSP6 inhibitors restoring Erk phosphorylation by chemical complementation, primary imaging in DUSP6-transfected HeLa (AID 609)
Details: HeLa MKP-3 transfected, phospho-Erk imaging KS statistic; measured here: nuclear pErk red intensity z-score; at 10 µM; stronger effect = higher value; cells stimulated with TPA for 15 min

| SMILES | z-score |
| --- | --- |
| Nc1nc2c(ncn2COCCO)c(=O)[nH]1 | -1.02 |
| Cc1cc(N/C=C/C(=O)c2cccc3ccccc23)no1 | -0.55 |
| Cc1nnc(NS(=O)(=O)c2ccc(N)cc2)s1 | 0.118 |
| Cc1nc2sc(C)c(C)c2c(=O)o1 | 1.05 |
| CC(=O)O[C@@]12CO[C@@H]1C[C@H](O)[C@@]1(C)C(=O)[C@H](O)C3=C(C)[C@@H](OC(=O)[C@H](O)[C@@H](NC(=O)OC(C)(C)C)c4ccccc4)C[C@](O)([C@@H](OC(=O)c4ccccc4)[C@H]21)C3(C)C | 1.58 |
| CC[C@H]1CN2CCc3cc(OC)c(OC)cc3[C@@H]2C[C@@H]1C[C@H]1NCCc2cc(OC)c(OC)cc21 | 0.619 |
| CC1=NS(=O)(=O)c2cc(Cl)ccc2N1 | -0.365 |
| O=C(NCC1CCCCN1)c1cc(OCC(F)(F)F)ccc1OCC(F)(F)F (configuration not stated) | 0.103 |
| CC[C@]1(O)C[C@@H]2CN(CCc3c([nH]c4ccccc34)[C@@](C(=O)OC)(c3cc4c(cc3OC)N(C)[C@H]3[C@@](O)(C(=O)OC)[C@H](OC(C)=O)[C@]5(CC)C=CCN6CC[C@]43[C@@H]65)C2)C1 | 1.1 |
| O=C(CCN1CCc2ccccc21)c1ccc2c(c1)OCCO2 | -0.911 |
| O=C(c1ccc(N2C(=O)C3CC=C(Cl)CC3C2=O)cc1)N1CCCCC1 (configuration not stated) | -2.02 |
| COc1ccc([C@@H]2Sc3ccccc3N(CCN(C)C)C(=O)[C@@H]2OC(C)=O)cc1 | 0.473 |
| COc1ccc[nH]c1=O | -1.08 |
| O=C(CCCN1CCC(O)(c2ccc(Cl)cc2)CC1)c1ccc(F)cc1 | -0.889 |
| CCn1cc(/C=N/O)c(C)n1 | -0.0353 |
| CC(C)(C#N)C(C)(C)c1nn[nH]n1 | -0.013 |
| O=C(O)c1ccc(COCC(F)(F)C(F)F)o1 | 0.623 |
